According to ChEMBL document CHEMBL3433997, “St. Jude Leishmania screening dataset” (2016):

target: Glucose transporter (Leishmania mexicana) (UniProt O61059); test: ST_JUDE_LEISH: Cytotoxicity at 2uM final concentration against transgenic Leishmania Mexicana promastigotes LmGT2 that are glucose transport deficient and complemented with the L. Mexicana glucose transporter 2. Activity is measured by DNA content using SYBR green in vitro; assay type: functional

Compound | inhibition
CCN(C(=O)CSc1cc(C)c2cc(C)cc(C)c2n1)C1CCS(=O)(=O)C1 (stereo not given) | -0.42%
CC(C)c1ccc(NC(=O)c2ccc(NCCCN(C)Cc3ccccc3)c([N+](=O)[O-])c2)cc1 | -0.53%
COc1cc(CCNC(=N)/C=C/c2ccc(Cl)cc2)ccc1Cl | -0.39%
O=C1CCCN1CCCNCc1ccc(-c2ccc(-c3nc4cc(F)ccc4[nH]3)s2)cc1 | 6.85%
CN1C(=C2SC(=Nc3ccc4ncccc4c3)N(Cc3ccccc3)C2=O)Sc2ccc(Cl)cc21 | 1.06%
CCCCCN1CCCC1CNS(=O)(=O)c1ccc(C(=O)Nc2cccc(C(F)(F)F)c2)cc1 (stereo not given) | 0.19%
Cc1cccc2nc(-c3cccc(-c4ccc(NC(=O)Cc5c[nH]cn5)cc4)c3)[nH]c12 | -0.58%
CC(=NNC(S)=NC(C)(C)C)c1ccccn1 | 49.6%
CN(CCc1ccccc1)c1ncc(-c2cccc(CNCCC3CCCN3C)c2)cn1 (stereo not given) | 109%
Oc1ccc(CCNc2nc(NCc3ccccc3-c3ccc(C(F)(F)F)cc3)nc(N3CCNCC3)n2)cc1 | 1.94%
Cc1ccc(Cn2ncc(N3CCNCC3)c(Cl)c2=O)cc1NC(=O)Nc1ccc(-c2ccccc2)cc1 | 2.01%
COCCNC(=O)C(CNC(=O)c1ccc2c(c1)OCO2)NC(=O)c1ccc(-c2ccccc2)cc1 (stereo not given) | 0.64%
CCc1ccc(CN2CCC(NC(=O)c3ccc(-c4ccc(N(C)C)cc4)s3)CC2)cc1 | 6.05%
CC(=O)Nc1ccc(CN2CCC(CNC(=O)c3cc(-c4cccc(C(F)(F)F)c4)cs3)C2)cc1 (stereo not given) | -5.57%
FC(F)(F)c1ccc2nccc(NCc3ccccc3)c2c1 | 1.41%
